From PubChem BioAssay AID1942 (Johns Hopkins Ion Channel Center, 2009)
Among all 2,400 compounds or so, about 580 (24%) were called active. Only a sample is shown. Unmarked numbers belong to inactive results.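 The calls were made as follows: active = activity change at or above the mean plus 3 SD of buffer wells without dofetilide, per plate; inactive = the rest.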

Molecular target: Potassium voltage-gated channel subfamily KQT member 2 (Rattus norvegicus) (UniProt O88943)
Assay: rat KCNQ2 channel activation by compounds alone, confirmation, counter-screen for hERG block protector project, cell-based, CHO, FluxOR thallium flux (AID 1942);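 also: normalized value minus buffer-control mean plus three SD of buffer wells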
Conditions: CHO-KCNQ2 cells, FluxOR thallium flux fluorescence; at 10 µM; stronger effect = higher value

Chain of Potassium voltage-gated channel subfamily KQT member 2 (Rattus norvegicus) (O88943 whole entry, looked up): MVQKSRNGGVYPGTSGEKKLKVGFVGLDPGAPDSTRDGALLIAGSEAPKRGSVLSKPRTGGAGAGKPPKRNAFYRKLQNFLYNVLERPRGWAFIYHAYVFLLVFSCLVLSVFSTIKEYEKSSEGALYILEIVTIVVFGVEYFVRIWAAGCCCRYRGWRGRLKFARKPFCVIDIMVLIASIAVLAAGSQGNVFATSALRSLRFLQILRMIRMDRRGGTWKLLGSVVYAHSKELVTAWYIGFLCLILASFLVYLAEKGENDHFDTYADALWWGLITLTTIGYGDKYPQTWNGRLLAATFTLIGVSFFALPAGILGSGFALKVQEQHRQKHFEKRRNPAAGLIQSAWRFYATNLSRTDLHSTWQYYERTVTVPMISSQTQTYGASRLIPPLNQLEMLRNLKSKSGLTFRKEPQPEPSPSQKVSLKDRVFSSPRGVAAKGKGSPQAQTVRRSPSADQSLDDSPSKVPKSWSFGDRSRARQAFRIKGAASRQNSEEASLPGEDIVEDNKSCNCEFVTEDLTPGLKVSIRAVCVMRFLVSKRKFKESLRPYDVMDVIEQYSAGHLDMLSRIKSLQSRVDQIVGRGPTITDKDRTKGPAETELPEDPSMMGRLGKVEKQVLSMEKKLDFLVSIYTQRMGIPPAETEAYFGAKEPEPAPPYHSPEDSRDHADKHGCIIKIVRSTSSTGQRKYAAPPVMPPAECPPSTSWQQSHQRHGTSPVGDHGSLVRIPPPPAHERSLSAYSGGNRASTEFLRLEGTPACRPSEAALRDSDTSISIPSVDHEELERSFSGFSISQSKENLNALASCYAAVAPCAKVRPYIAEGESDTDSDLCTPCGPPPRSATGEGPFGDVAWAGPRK

SMILES | activity change, less the hit threshold
O=C(NC(=S)N1CCN(c2ccccc2)CC1)c1ccccc1 | 11.4% (active)
Cc1ccc(C(=O)NNC(=S)NC(=O)c2ccccc2)cc1 | -25.9%
CCCCNC1=CC(=O)C(=O)c2ccccc21 | -18.9%
Cc1cccc(/C=N/NC(=O)c2cc(Br)ccc2O)n1 | 0.2% (active)
CCc1nnc(NC(=O)c2c(C)nn(-c3ccccc3)c2Cl)s1 | -4.8%
Cc1nnc(SCC(=O)Nc2nccs2)n1N | -19.4%
COc1ccc(NC(=O)C2CCN(S(=O)(=O)c3cn(C)nc3C)CC2)cc1 | -13.2%
CC(C)CN1C(=O)/C(=C/c2cccs2)NC1=S | 83.6% (active)
COc1ccc(-c2cc(C(F)(F)F)nc(SCC(=O)NCc3cccs3)n2)cc1 | -14.1%
Cc1ccc(NS(=O)(=O)c2ccc(NC(=O)c3ccccc3C(=O)O)cc2)cc1C | -17%
Cc1cc(C)nc(SCc2nnc(SCC(=O)Nc3nc(-c4ccccc4)cs3)n2-c2ccccc2)n1 | -11%
COc1cc(OC)cc(C(=O)NC(=S)Nc2ccc(NC(=O)c3ccco3)cc2)c1 | -20.6%
O=C(O)c1ccccc1P(=O)(c1ccccc1)c1ccccc1 | -16.8%
O=C(c1ccccc1)N1CCc2ccccc21 | -14.8%
S=c1[nH]c(-c2ccccc2)cn1/N=C/c1cccc2ccccc12 | -7.9%
CCOC(=O)C1=C(Cn2cnc3ccccc32)NC(=O)NC1c1cc(C)ccc1C (stereo not given) | -19.4%
O=C(O)COc1ccc(NC(=O)c2ccc3c(c2)C(=O)N(C2CCCCC2)C3=O)cc1 | -6.7%
C=CCN(CC=C)C(=S)NC(=O)Cc1cccc2ccccc12 | 3.6% (active)
Cc1c(C(=O)N/N=C/c2ccccn2)nnn1-c1nonc1N | -9.3%
C/C=C(\C)CN1CCN(c2cccc(C)c2C)CC1 | -16.9%
C=CCNC(=O)CC(=O)N/N=C/c1cccs1 | -10.2%
C=CCn1c(=S)[nH]c2nc3c(cc2c1=O)CCCC3 | -7.5%
O=C(N/N=C1/C(=O)c2cccc3cccc1c23)c1ccc(Cl)cc1 | 73.4% (active)
COC(=O)c1cc(S(=O)(=O)NCC2CCN(Cc3cc(C)ccc3C)CC2)c[nH]1 | -11.5%
O=c1c2ccccc2nc(-c2cccc(Cl)c2)n1O | 28.8% (active)

SMILES | activity change, less the hit threshold
O=C(O)CSc1nc2ccccc2nc1Cc1ccccc1F | 1.3% (active)
Cc1nc(NC(=O)c2ccco2)sc1C(=O)O | -11.4%
CNC(=O)COC(=O)c1cccc(S(=O)(=O)N2CCN(c3ccc(F)cc3)CC2)c1 | -11.1%
OC(CNCCc1ccc(C(F)(F)F)cc1)COc1cccc2ccccc12 (stereo not given) | -39.6%
CCOc1ccc(S(=O)(=O)Nc2nc3ccccc3nc2-n2ccc(=NC(=O)c3cccs3)cc2)cc1 | -21.1%
CC(=O)Nc1ccc(NC(=O)CSc2ncc(C(=O)Nc3ccc(Cl)cc3)c(=O)n2C)cc1 | -4.1%
Cc1ccc(C(=O)c2ccccc2C(=O)O)c(O)c1 | -21.5%
COc1ccc(-c2nc3ccc(C(=O)NCC(OC)OC)cc3nc2-c2ccc(OC)c(OC)c2)cc1OC | -22.7%
Oc1c(Cl)cc(Cl)cc1C=Nc1ccc(Br)cc1 | 38.8% (active)
CC(C)(C)n1nnnc1C(c1cc2cc3c(cc2[nH]c1=O)OCCO3)N1CCSCC1 (stereo not given) | -17.4%
CCc1nnc(NS(=O)(=O)c2ccc(NC(=S)NC(=O)/C=C/c3ccc(OC)cc3)cc2)s1 | -7.3%
C=CCn1c(SCC(=O)NCC2CCCO2)nnc1-c1ccccc1 (stereo not given) | -13%
Cc1nn(-c2cccc(C(F)(F)F)c2)c(Cl)c1/C=N/Nc1cccc(C(=O)O)c1 | 17.9% (active)
Cn1ccnc1C(O)c1cccc(OCc2ccccc2)c1 (stereo not given) | -25.3%
Cc1nc2c(C(=O)NCc3cccs3)cnn2c(C)c1Cc1ccccc1 | -25.2%
Cc1ccc(-c2csc3nc[nH]c(=S)c23)cc1C | 2.5% (active)
CCCCCC(=O)NNC(=S)NC(=O)c1ccc([N+](=O)[O-])cc1 | -31.9%
CCc1ccc(C(C)NC(=O)c2ccc(F)cc2)cc1 (stereo not given) | 21.6% (active)
CC(=O)c1cc(N2CCC(C(=O)O)CC2)ccc1[N+](=O)[O-] | -24.9%
C=CCn1c2ccccc2c(=O)c2cc(C#Cc3ccsc3)ccc21 | -16%
CC12CN3CC(C)(CN(C1)C3c1ccc3c(c1)OCO3)C2=O (stereo not given) | -15.9%
COC(=O)n1c(=S)oc2cc(Cl)ccc21 | -10%
Cc1ccc(/C=C/C(=O)c2ccccc(=O)c2O)cc1C | 28.9% (active)
Cc1cc(C)cc(NC(=O)N2CCCC2C(=O)Nc2ccc(-n3cnnn3)c(C)c2)c1 (stereo not given) | -19%
O=C(O)/C=C/c1cn(-c2ccccc2)nc1-c1ccc(-c2ccc([N+](=O)[O-])cc2)o1 | -18%
